# Values without a mark were called inactive. For some assays here: Entries with a potency or affinity are not part of this list. Activity calls are given as the source filed them. Unless noted, how the calls were made is not given here.
# Experiments:
# [1] = antimalarial activity against Dd2 strain (AID 2302;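 active means growth inhibition above 50% at the single 2 µM test dose, taken to imply half-maximal potency below 2 µM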;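 further: 0% = DMSO untreated growth and 100% = chloroquine plus artemisinin killed control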); conditions: P. falciparum Dd2 in RBCs, LDH growth readout, 72 h; at 2 µM; stronger effect = higher value
# [2] = human hepatoma cell viability loss – ATP luminescence, cytotoxicity control for P. falciparum antimalarial project, primary screen (AID 2303;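 active means inhibition above 50%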;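 further: 0% = DMSO wells and 100% = digitonin-killed cells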); conditions: HepG2 viability, 24-48 h, at 10 µM, stronger effect = higher value
# [3] = biological target: L-lactate dehydrogenase (Plasmodium falciparum (isolate CDC / Honduras)) (UniProt Q27743); assay: PfLDH activity inhibition – cell lysate, 3D7 strain, counter-screen for P. falciparum growth inhibition project (AID 2304);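 further: 0% = vehicle and 100% = reference inhibitor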; conditions: P. falciparum 3D7 crude extract, LDH APAD/NBT absorbance; at 2 µM; stronger effect = higher value
# Sequence of L-lactate dehydrogenase (Plasmodium falciparum (isolate CDC / Honduras)) (Q27743 whole entry, looked up): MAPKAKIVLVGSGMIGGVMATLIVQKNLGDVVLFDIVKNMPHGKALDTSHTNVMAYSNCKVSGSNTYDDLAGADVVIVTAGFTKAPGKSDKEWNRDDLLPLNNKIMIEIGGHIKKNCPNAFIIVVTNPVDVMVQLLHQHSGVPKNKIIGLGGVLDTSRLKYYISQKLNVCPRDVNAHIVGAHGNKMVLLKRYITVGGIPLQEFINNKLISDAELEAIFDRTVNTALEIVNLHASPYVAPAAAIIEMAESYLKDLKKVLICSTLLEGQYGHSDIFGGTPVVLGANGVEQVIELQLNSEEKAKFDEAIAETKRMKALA
# [4] = inhibition of 3D7 malaria parasite growth – strain 3D7 (AID 2306);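 further: 0% = DMSO wells and 100% = chloroquine plus artemisinin control wells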; conditions: P. falciparum 3D7 erythrocytic growth, LDH absorbance, 72 h; at 2 µM; stronger effect = higher value
# [5] = biological target: Calcium-dependent protein kinase 1 (Plasmodium falciparum (isolate 3D7)) (UniProt P62344); assay: PfCDPK1 kinase inhibitors, biochemical, TCAMS library (AID 1159585; cut-off not given, nearly all actives have IC50 up to about 0.98 µM;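 further: inhibitors leave more ATP so luminescence rises with inhibition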); conditions: recombinant PfCDPK1, Kinase-Glo ATP depletion luminescence
# Sequence of Calcium-dependent protein kinase 1 (Plasmodium falciparum (isolate 3D7)) (P62344 whole entry, looked up): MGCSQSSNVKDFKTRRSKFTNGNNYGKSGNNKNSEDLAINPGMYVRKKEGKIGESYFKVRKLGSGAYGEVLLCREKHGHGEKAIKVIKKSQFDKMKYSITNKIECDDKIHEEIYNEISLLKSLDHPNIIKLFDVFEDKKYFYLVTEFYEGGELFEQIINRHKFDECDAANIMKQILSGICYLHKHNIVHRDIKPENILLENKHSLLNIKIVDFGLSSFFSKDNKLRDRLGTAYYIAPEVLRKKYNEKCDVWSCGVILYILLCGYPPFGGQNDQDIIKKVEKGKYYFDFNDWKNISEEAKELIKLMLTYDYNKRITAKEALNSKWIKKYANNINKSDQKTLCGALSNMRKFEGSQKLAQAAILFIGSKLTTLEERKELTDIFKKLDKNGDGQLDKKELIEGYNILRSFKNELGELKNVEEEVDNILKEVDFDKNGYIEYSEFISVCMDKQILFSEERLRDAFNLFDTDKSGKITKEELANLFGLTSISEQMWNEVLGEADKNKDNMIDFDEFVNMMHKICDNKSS
# [6] = biological target: Plasmodium falciparum protein kinase 6 (PK6, PF3D7_1337100) (UniProt Q8IDW1); assay: PfPK6 kinase inhibitors, biochemical, TCAMS library (AID 1159586); conditions: recombinant PfPK6, Kinase-Glo ATP depletion luminescence
# Sequence of Plasmodium falciparum protein kinase 6 (PK6, PF3D7_1337100) (Q8IDW1 1-305): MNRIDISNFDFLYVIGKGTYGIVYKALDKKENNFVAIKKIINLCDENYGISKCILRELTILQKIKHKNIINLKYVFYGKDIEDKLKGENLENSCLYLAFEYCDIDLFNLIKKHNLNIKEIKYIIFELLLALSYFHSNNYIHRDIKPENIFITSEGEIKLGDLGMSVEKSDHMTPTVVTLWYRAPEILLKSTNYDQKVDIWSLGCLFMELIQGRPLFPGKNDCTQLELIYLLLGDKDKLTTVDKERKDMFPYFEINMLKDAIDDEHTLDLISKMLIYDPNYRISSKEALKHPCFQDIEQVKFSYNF
# [7] = biological target: Protein kinase 7 (PK7), Plasmodium falciparum 3D7 (PF3D7_0213400) (UniProt Q7YTF7); assay: inhibition of Plasmodium PK7 catalytic activity – biochemical, TCAMS antimalarial set, Kinase-Glo luminescence (AID 1159587); conditions: recombinant PfPK7, Kinase-Glo ATP depletion luminescence
# Sequence of Protein kinase 7 (PK7), Plasmodium falciparum 3D7 (PF3D7_0213400) (Q7YTF7 1-343): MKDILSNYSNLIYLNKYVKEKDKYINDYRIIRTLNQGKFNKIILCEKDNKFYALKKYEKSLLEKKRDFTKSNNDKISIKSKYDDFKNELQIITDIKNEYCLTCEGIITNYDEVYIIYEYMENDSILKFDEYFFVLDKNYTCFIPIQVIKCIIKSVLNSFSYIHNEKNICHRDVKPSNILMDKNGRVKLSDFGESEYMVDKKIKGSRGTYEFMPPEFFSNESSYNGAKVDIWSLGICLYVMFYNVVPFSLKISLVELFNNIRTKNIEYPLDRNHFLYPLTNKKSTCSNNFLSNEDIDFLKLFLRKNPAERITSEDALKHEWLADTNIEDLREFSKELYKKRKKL
# [8] = biological target: Calcium-dependent protein kinase 4 (Plasmodium falciparum (isolate 3D7)) (UniProt Q8IBS5); assay: PfCDPK4 kinase inhibitors, biochemical, TCAMS library (AID 1159588; cut-off not given, nearly all actives have IC50 up to about 0.91 µM); conditions: recombinant PfCDPK4, Kinase-Glo ATP depletion luminescence
# Sequence of Calcium-dependent protein kinase 4 (Plasmodium falciparum (isolate 3D7)) (Q8IBS5 whole entry, looked up): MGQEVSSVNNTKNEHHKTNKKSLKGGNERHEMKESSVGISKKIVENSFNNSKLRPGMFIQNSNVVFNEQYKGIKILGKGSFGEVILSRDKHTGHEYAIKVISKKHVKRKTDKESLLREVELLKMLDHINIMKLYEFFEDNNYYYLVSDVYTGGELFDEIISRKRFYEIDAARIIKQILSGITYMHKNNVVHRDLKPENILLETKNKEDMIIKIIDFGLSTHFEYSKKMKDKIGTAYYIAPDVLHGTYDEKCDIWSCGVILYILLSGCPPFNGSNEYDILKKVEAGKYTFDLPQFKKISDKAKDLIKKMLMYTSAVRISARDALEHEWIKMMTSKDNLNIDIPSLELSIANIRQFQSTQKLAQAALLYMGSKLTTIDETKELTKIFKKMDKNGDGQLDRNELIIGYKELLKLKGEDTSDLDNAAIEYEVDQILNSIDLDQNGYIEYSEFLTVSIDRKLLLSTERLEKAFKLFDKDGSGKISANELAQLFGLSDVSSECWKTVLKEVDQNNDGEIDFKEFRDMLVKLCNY
SMILES,growth inhibition [1],inhibition [2],inhibition [3] [%],growth inhibition [4],outcome [5],outcome [6],outcome [7],outcome [8]
Cc1ccc(NC(=O)c2ccc3ncccc3c2)cc1OC1CCN(CCC(C)C)C1 (stereo not drawn),62% (active),5%,-4,98% (active),inactive,inactive,inactive,inactive
CCc1c(CCNCCCCCCNC(C)Cc2ccc3c(c2CC)OCO3)ccc(OC)c1OC (stereo not drawn),64% (active),100% (active),0,101% (active),inactive,inactive,inactive,inactive
Cc1nnsc1C(=O)Nc1cccc(-c2csc(-c3nc4ccccc4[nH]3)c2)c1,50% (active),51% (active),8,94% (active),inactive,inactive,inactive,inactive
Fc1ccc(C=NNc2ccnc3ccc(C(F)(F)F)cc23)cc1,6%,22%,4,90% (active),inactive,inactive,inactive,inactive
COc1ccc2nccc([C@@H](O)CN3CCC(NC(=O)c4ccc(-c5ccccc5)s4)CC3)c2c1,81% (active),10%,-6,100% (active),inactive,inactive,inactive,inactive
COc1ccc(-c2ccc(CNC(=O)c3ccc(C#N)cc3)c(F)c2)cc1CN1CCCN(C)CC1,1%,6%,-10,90% (active),inactive,inactive,inactive,inactive
O=C(NCCN1Cc2ccccc2C1=O)c1ccc(Oc2ccc(C(=O)NCCN3Cc4ccccc4C3=O)cc2)cc1,95% (active),27%,-1,99% (active),inactive,inactive,inactive,inactive
CC(C)[C@H](NC(=O)c1ccc(O)c(-c2ccc(Cl)c(Cl)c2)c1)C(=O)NCCN(C)C,1%,-4%,-3,92% (active),inactive,inactive,inactive,inactive
COc1ccc(-c2cccc(NC(=O)c3ccc(C#N)cc3)c2)cc1CN(C)CCN(C)C,18%,14%,3,90% (active),inactive,inactive,inactive,inactive
O=C(/C=C/c1ccc(Cl)c(Cl)c1)N1CCC(CCN2CCC(c3c[nH]c4ccccc34)CC2)CC1,44%,56% (active),-3,100% (active),inactive,inactive,inactive,inactive
COc1cccc2cc(C(=O)N[C@@H](CC(C)C)C(=O)N[C@H](/C=N/NC(=O)c3ccccc3)Cc3cnc[nH]3)oc12,90% (active),3%,-6,99% (active),inactive,inactive,inactive,inactive
O=[N+]([O-])c1cccc(C=NNc2nc(Nc3ccccc3)nc(Nc3ccccc3)n2)c1,55% (active),10%,3,99% (active),inactive,inactive,inactive,inactive
Cc1cc(NN=Cc2cccc(Cl)c2)c2cc(F)ccc2n1,100% (active),1%,-5,101% (active),inactive,inactive,inactive,inactive
Cc1cccc2[nH]c(-c3ccc(-c4cccc(CNCCN5CCNCC5)c4)cc3)nc12,2%,9%,1,85% (active),inactive,inactive,inactive,inactive
O=C(Nc1cccc(-c2cccc(-c3nc4ccc(C(F)(F)F)cc4[nH]3)c2)c1)c1ccncc1,61% (active),52% (active),4,101% (active),inactive,inactive,inactive,inactive
CCN(CC)CCCN(C(=O)Nc1c(Cl)cncc1Cl)c1nc(-c2ccc(F)cc2)cs1,93% (active),37%,-5,101% (active),inactive,inactive,inactive,inactive

SMILES,growth inhibition [1],inhibition [2],inhibition [3] [%],growth inhibition [4],outcome [5],outcome [6],outcome [7],outcome [8]
CCOc1ccc2nc(C)cc(NN=Cc3ccccc3[N+](=O)[O-])c2c1,99% (active),91% (active),-5,101% (active),inactive,inactive,inactive,inactive
c1ccc2c(Nc3ccc(Cc4ccc(Nc5c6ccccc6nc6ccccc56)cc4)cc3)c3ccccc3nc2c1,101% (active),93% (active),7,101% (active),inactive,inactive,inactive,inactive
COc1ccc2nccc([C@@H](O)CN3CCC(NCc4ccc(OC)c(NC(C)=O)c4)CC3)c2c1,0%,-5%,-4,90% (active),inactive,inactive,inactive,inactive
c1ccc2ncc(CNCCCCCCCCNCc3cnc4ccccc4c3)cc2c1,4%,8%,-3,88% (active),inactive,inactive,inactive,inactive
Cc1[nH]n(-c2cccc(C(F)(F)F)c2)c(=O)c1-c1ccc(Cl)cc1,25%,7%,-4,98% (active),inactive,inactive,inactive,inactive
COc1ccc(-c2cccc(NC(=O)c3ccc(C#N)cc3)c2)cc1CN1CCCN(C)CC1,89% (active),22%,-3,101% (active),inactive,inactive,inactive,inactive
O=C(NC1CCCCC1)N(Cc1ccccc1-c1ccc(CNCCc2ccccc2)cc1)C1CCN(Cc2ccccc2)CC1,92% (active),96% (active),-6,90% (active),inactive,inactive,inactive,inactive
COc1cc2c(cc1OC)CN(CCc1ccc(NC(=O)c3cc4cc(Cl)ccc4[nH]3)cc1)CC2,6%,3%,2,90% (active),inactive,inactive,inactive,inactive
CCCNc1nc(Nc2ccccc2C)nc2ccccc12,64% (active),13%,1,95% (active),inactive,inactive,inactive,inactive
COc1cc2nccc(Nc3ccc4c(cnn4Cc4ccccc4F)c3)c2cc1OC,91% (active),55% (active),-8,101% (active),inactive,inactive,inactive,inactive
Cc1ccccc1C1CCN(c2ncc(C(=O)NC3CC3)cc2Cl)CC1,96% (active),22%,-1,96% (active),inactive,inactive,inactive,inactive
CCCNCc1c(O)ccc2c(CNCCC)c(O)ccc12,9%,24%,-1,101% (active),inactive,inactive,inactive,inactive
CC(C)COc1ccc(Cl)cc1Cc1nc(-c2nc3c(CN4CCN(C)CC4)cccc3[nH]2)cs1,30%,15%,-2,99% (active),inactive,inactive,inactive,inactive
Cc1nc2nc(N)nc(N)c2c(C)c1Cc1cccc(C(F)(F)F)c1,23%,65% (active),-2,89% (active),inactive,inactive,inactive,inactive
CCC(N)(C#Cc1ccc(-c2c(C)[nH]c(C)c(Br)c2=O)cc1)CC,96% (active),0%,-1,97% (active),inactive,inactive,inactive,inactive
